Key:
Conditions in all cases: concentration: 1 μM, replicates: in singlicate; n = 1
[1] = system: MST1R
[2] = system: T1, MST1
T1 construct: gene STK4

[3] = system: T2, MST2
T2 construct: gene STK3

[4] = system: T3, MST3
T3 construct: gene STK24

[5] = system: MST4
[6] = system: MTOR
[7] = system: MUSK
[8] = system: MYLK2
[9] = system: MYLK4
[10] = system: MYLK
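Note: KINOMEscan kinase panel screen.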

Row | Structure (SMILES) | %Inh [1] [%] | %Inh [2] [%] | %Inh [3] [%] | %Inh [4] [%] | %Inh [5] [%] | %Inh [6] [%] | %Inh [7] [%] | %Inh [8] [%] | %Inh [9] [%] | %Inh [10] [%]
1 | COc1ccc(Nc2nccc(N3CCC(NC(=O)c4cc5ccccc5s4)C3)n2)cc1 (centres unmarked) [GSK1379738] | 27 | 0 | 0 | 0 | 0 | 15 | 0 | 0 | 3 | 11
2 | Cc1ccc(NC(=O)Nc2ccc(Cl)cc2)cc1-c1ccc(C(=O)Nc2ccncc2)cc1 [GSK1398472] | 20 | 8 | 0 | 0 | 0 | 18 | 11 | 0 | 0 | 2
3 | CNCc1ccc2nc(NC(=O)c3ccc(C(C)(C)C)cc3)cn2c1 | 18 | 16 | 25 | 7 | 24 | 2 | 0 | 7 | 1 | 24
4 | Cc1c(Cn2c3ccccc3n3c(=O)cc(N4CCOCC4)nc23)cccc1C(F)(F)F [GSK2306394] | 0 | 15 | 12 | 2 | 0 | 3 | 6 | 17 | 0 | 2
5 | O=C(Nc1n[nH]c2nc(-c3cccs3)c(Br)cc12)C1CC1 [SB-735297] | 0 | 3 | 4 | 0 | 5 | 0 | 0 | 99.4 | 29 | 29
6 | O=C1NC(=O)C(c2ccc(Cl)cc2)=C1Nc1ccc(O)cc1 [SB-340867] | 0 | 0 | 0 | 0 | 0 | 0 | 0 | 0 | 3 | 11
7 | Nc1cccc(-c2ccc3c(N)n[nH]c3c2)n1 [GSK2192730] | 33 | 0 | 21 | 9 | 0 | 15 | 4 | 90 | 72 | 34
8 | O=c1cc(N2CCOCC2)nc2n(Cc3ccccc3F)ccn12 [GSK2297428] | 26 | 8 | 0 | 0 | 0 | 13 | 0 | 0 | 0 | 12
9 | COC(=O)C(Cc1ccccc1)NC(=O)NC1CCN(c2ccnc(Nc3ccc(F)cc3)n2)C1 (centres unmarked) [GSK1379714] | 39 | 5 | 0 | 3 | 0 | 33 | 8 | 0 | 13 | 11
10 | Fc1ccc(-c2nc[nH]c2-c2ccncc2)cc1 [SB-217360] | 0 | 13 | 0 | 0 | 0 | 4 | 0 | 0 | 0 | 3
11 | COc1ccc(CSc2nnc(-c3ccc4c(c3)CCO4)o2)cc1 | 13 | 0 | 0 | 0 | 0 | 0 | 0 | 0 | 3 | 0
12 | Nc1nccc(-c2c(-c3ccc(F)cc3)ncn2C2CCN(Cc3ccccc3)CC2)n1 [SB-219980] | 0 | 17 | 8 | 0 | 0 | 23 | 0 | 0 | 0 | 0
13 | O=C(Nc1n[nH]c2cc(-c3ccsc3)ccc12)C1CC1 [SB-732932] | 22 | 0 | 34 | 16 | 27 | 0 | 11 | 97.1 | 22 | 24
14 | COc1nccc(-c2c(-c3ccc(F)cc3)ncn2CCCN2CCOCC2)n1 [SB-282852] | 0 | 0 | 22 | 0 | 0 | 0 | 0 | 56 | 0 | 18
15 | COc1ccc(Nc2nccc(NCCNC(=O)Nc3cc(C)ccc3C)n2)cc1 [GSK1379899] | 15 | 8 | 0 | 0 | 0 | 0 | 0 | 14 | 0 | 0
16 | CS(=O)(=O)Cc1ccc(Nc2nccc(-c3c(-c4cccc(NC(=O)C5CCCCC5)c4)nn4ncccc34)n2)cc1 [GSK350559] | 11 | 11 | 44 | 3 | 23 | 18 | 0 | 0 | 0 | 31
17 | Cc1ccc(NC(=O)Nc2ccccc2)cc1-c1ccc(C(=O)Nc2ccncc2)cc1 [GSK1398471] | 29 | 0 | 0 | 0 | 0 | 0 | 4 | 0 | 3 | 20

— article PMC5540273 (PLoS ONE, 2017)
